# Laboratory results: the supplement of paper PMC8975748
# Counter-ions that a name gives are not always drawn. ± gives the standard deviation of the averaged measurements.
# What was measured:
# [1] = test system: Saccharomyces cerevisiae BY4741 SeMeCo community; assay: mean cell size (pixel area) (pixels); higher = larger cells; conditions: 10 µM; 24 h; SM minimal medium
# In short: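 Mean cell pixel area per well was measured in a four-plasmid fluorescent community of Saccharomyces cerevisiae BY4741, where every plasmid complements one auxotrophy and carries a fluorescent marker. Cells from an overnight preculture at OD600 = 1.0 were diluted to OD600 = 0.3 and dispensed at 70 µl into 384-well plates acoustically predosed with drug to a final 10 µM in SM medium. Incubation lasted 24 h, followed by paraformaldehyde fixation, automated confocal imaging and analysis in Harmony. Reported figures are averaged over 3 replicates. Same SeMeCo high-content imaging drug screen: Selleck FDA-approved drugs at 10 µM, 24 h in SM medium, 384-well plates, 3 replicates.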
# [2] = test system: Saccharomyces cerevisiae BY4741 SeMeCo community; assay: z-score of subpopulation abundance vs DMSO median, subpopulation auxotrophic for M; higher = larger share of this subpopulation than in DMSO controls; conditions: 10 µM; 24 h; SM minimal medium; subpopulation (auxotrophy): M
# In short: (§1)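 Subpopulation abundance was reported as a z-score against the median of vehicle wells. The Saccharomyces cerevisiae BY4741 community, carrying four plasmids that each restored one auxotrophy and encoded a distinct fluorescent protein, was grown 24 h in minimal SM medium in 384-well plates holding library drugs at 10 µM final. Cells were paraformaldehyde-fixed and imaged by automated confocal microscopy, with single-auxotroph fluorescent strains used for thresholds and autofluorescence correction.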
# [3] = test system: Saccharomyces cerevisiae BY4741 SeMeCo community; assay: z-score of subpopulation abundance vs DMSO median, subpopulation auxotrophic for L; higher = larger share of this subpopulation than in DMSO controls; conditions: 10 µM; 24 h; SM minimal medium; subpopulation (auxotrophy): L
# In short: as §1
# [4] = test system: Saccharomyces cerevisiae BY4741 SeMeCo community; assay: z-score of subpopulation abundance vs DMSO median, subpopulation auxotrophic for U; higher = larger share of this subpopulation than in DMSO controls; conditions: 10 µM; 24 h; SM minimal medium; subpopulation (auxotrophy): U
# In short: as §1
# [5] = test system: Saccharomyces cerevisiae BY4741 SeMeCo community; assay: z-score of subpopulation abundance vs DMSO median, subpopulation auxotrophic for LU; higher = larger share of this subpopulation than in DMSO controls; conditions: 10 µM; 24 h; SM minimal medium; subpopulation (auxotrophy): LU
# In short: as §1
# [6] = test system: Saccharomyces cerevisiae BY4741 SeMeCo community; assay: z-score of subpopulation abundance vs DMSO median, subpopulation auxotrophic for HM; higher = larger share of this subpopulation than in DMSO controls; conditions: 10 µM; 24 h; SM minimal medium; subpopulation (auxotrophy): HM
# In short: as §1
# [7] = test system: Saccharomyces cerevisiae BY4741 SeMeCo community; assay: z-score of subpopulation abundance vs DMSO median, subpopulation auxotrophic for HU; higher = larger share of this subpopulation than in DMSO controls; conditions: 10 µM; 24 h; SM minimal medium; subpopulation (auxotrophy): HU
# In short: as §1
# [8] = test system: Saccharomyces cerevisiae BY4741 SeMeCo community; assay: z-score of subpopulation abundance vs DMSO median, subpopulation auxotrophic for UM; higher = larger share of this subpopulation than in DMSO controls; conditions: 10 µM; 24 h; SM minimal medium; subpopulation (auxotrophy): UM
# In short: as §1
# [9] = test system: Saccharomyces cerevisiae BY4741 SeMeCo community; assay: z-score of subpopulation abundance vs DMSO median, subpopulation auxotrophic for HLU; higher = larger share of this subpopulation than in DMSO controls; conditions: 10 µM; 24 h; SM minimal medium; subpopulation (auxotrophy): HLU
# In short: as §1
# [10] = test system: Saccharomyces cerevisiae BY4741 SeMeCo community; assay: z-score of subpopulation abundance vs DMSO median, subpopulation auxotrophic for HLM; higher = larger share of this subpopulation than in DMSO controls; conditions: 10 µM; 24 h; SM minimal medium; subpopulation (auxotrophy): HLM
# In short: as §1
# [11] = test system: Saccharomyces cerevisiae BY4741 SeMeCo community; assay: z-score of subpopulation abundance vs DMSO median, subpopulation auxotrophic for LUM; higher = larger share of this subpopulation than in DMSO controls; conditions: 10 µM; 24 h; SM minimal medium; subpopulation (auxotrophy): LUM
# In short: as §1
# [12] = test system: Saccharomyces cerevisiae BY4741 SeMeCo community; assay: z-score of prototroph abundance vs DMSO median; higher = larger share of this subpopulation than in DMSO controls; conditions: 10 µM; 24 h; SM minimal medium; subpopulation (auxotrophy): Prototroph
# In short: as §1
# [13] = test system: Saccharomyces cerevisiae BY4741 SeMeCo community; assay: z-score of subpopulation abundance vs DMSO median, subpopulation auxotrophic for H; higher = larger share of this subpopulation than in DMSO controls; conditions: 10 µM; 24 h; SM minimal medium; subpopulation (auxotrophy): H
# In short: as §1
# [14] = test system: Saccharomyces cerevisiae BY4741 SeMeCo community; assay: z-score of subpopulation abundance vs DMSO median, subpopulation auxotrophic for HLUM; higher = larger share of this subpopulation than in DMSO controls; conditions: 10 µM; 24 h; SM minimal medium; subpopulation (auxotrophy): HLUM
# In short: as §1
# [15] = test system: Saccharomyces cerevisiae BY4741 SeMeCo community; assay: z-score of subpopulation abundance vs DMSO median, subpopulation auxotrophic for LM; higher = larger share of this subpopulation than in DMSO controls; conditions: 10 µM; 24 h; SM minimal medium; subpopulation (auxotrophy): LM
# In short: as §1
# [16] = test system: Saccharomyces cerevisiae BY4741 SeMeCo community; assay: z-score of subpopulation abundance vs DMSO median, subpopulation auxotrophic for HL; higher = larger share of this subpopulation than in DMSO controls; conditions: 10 µM; 24 h; SM minimal medium; subpopulation (auxotrophy): HL
# In short: as §1
# [17] = test system: Saccharomyces cerevisiae BY4741 SeMeCo community; assay: z-score of subpopulation abundance vs DMSO median, subpopulation auxotrophic for HUM; higher = larger share of this subpopulation than in DMSO controls; conditions: 10 µM; 24 h; SM minimal medium; subpopulation (auxotrophy): HUM
# In short: as §1
Structure (SMILES),mean cell size [1],z-score of subpopulation abundance [2],z-score of subpopulation abundance [3],z-score of subpopulation abundance [4],z-score of subpopulation abundance [5],z-score of subpopulation abundance [6],z-score of subpopulation abundance [7],z-score of subpopulation abundance [8],z-score of subpopulation abundance [9],z-score of subpopulation abundance [10],z-score of subpopulation abundance [11],z-score of prototroph abundance [12],z-score of subpopulation abundance [13],z-score of subpopulation abundance [14],z-score of subpopulation abundance [15],z-score of subpopulation abundance [16],z-score of subpopulation abundance [17]
COc1ccc(C[C@H](N)C(=O)N[C@H]2[C@@H](O)[C@H](n3cnc4c(N(C)C)ncnc43)O[C@@H]2CO)cc1 [Puromycin 2HCl],12.5 ± 0.13,0.81,-0.61,0.92,-0.06,0,0.15,1.61,-0.44,-0.12,-0.39,,,,,,
CC(=O)OCC1=C(C(=O)O)N2C(=O)[C@@H](NC(=O)Cc3cccs3)[C@H]2SC1 [Cephalothin],12.7 ± 0.19,1.49,-0.16,-1.22,-0.87,1.49,-0.81,-0.2,-0.21,0.05,-0.19,0.3,0.18,-0.41,,,
C/C(=C\C(=O)OCCCCCCCCC(=O)O)C[C@@H]1OC[C@H](C[C@@H]2O[C@H]2[C@@H](C)[C@H](C)O)[C@@H](O)[C@H]1O [Mupirocin calcium],12.2 ± 0.29,-0.19,-0.72,1.26,0.56,0.83,,1.73,0.12,-0.09,0.39,-0.73,0.77,-0.25,-0.21,-0.37,
CC(C)[N+](C)(CCOC(=O)C1c2ccccc2Oc2ccccc21)C(C)C [Propantheline bromide],,1.26,-0.57,-0.28,-0.92,0.76,,,-1.23,-0.74,-1.5,0.94,,,-0.04,-0.65,
Cc1cccc(C)c1OCC(C)N (stereo not drawn) [Mexiletine HCl],12.3 ± 0.13,-0.98,-0.39,,0.44,-0.64,0.61,-0.36,-0.19,-1.23,-0.37,,-0.52,-0.35,,-0.55,
CC[C@H]1OC(=O)[C@H](C)[C@@H](O[C@H]2C[C@@](C)(OC)[C@@H](O)[C@H](C)O2)[C@H](C)[C@@H](O[C@@H]2O[C@H](C)C[C@H](N(C)C)[C@H]2O)[C@](C)(O)C[C@@H](C)CN[C@H](C)[C@@H](O)[C@]1(C)O [Azathramycin],12.5 ± 0.16,0,-0.61,0.07,-0.39,0.1,-0.16,0.42,-1.12,-0.79,-0.37,0.12,0.33,-0.5,-0.14,-0.33,
CC(C)(O/N=C(\C(=O)N[C@@H]1C(=O)N2C(C(=O)[O-])=C(C[n+]3ccccc3)CS[C@H]12)c1csc(N)n1)C(=O)O [Ceftazidime],,-0.44,-0.23,-0.24,-0.93,-0.26,0.43,0.27,0.34,-0.39,0.05,0.11,0.63,-0.76,-0.09,0.02,
CC(C(=O)O)c1cccc(C(=O)c2ccccc2)c1 (stereo not drawn) [Ketoprofen],12.4 ± 0.2,-0.04,1.73,-0.65,0.57,0.55,-0.66,-0.3,0.39,,1.22,-0.62,0.99,1.1,1.24,1.42,-0.02
COCCCC/C(=N\OCCN)c1ccc(C(F)(F)F)cc1 [Fluvoxamine maleate],12.3 ± 0.13,0.23,0.54,,-0.03,-0.09,-0.5,-0.21,-0.3,-0.76,0.15,0.26,-0.64,-0.43,0.51,-0.26,
CCN(CC)C(=O)C1(c2ccccc2)CC1CN (stereo not drawn) [Milnacipran HCl],12.3 ± 0.28,-0.86,0.74,0.47,0.01,-0.8,-0.14,0.33,-0.08,-0.14,,0.28,-1.04,-0.13,0,-0.61,
C[C@H]1NCc2cc(-c3ccc4c(=O)c(C(=O)O)cn(C5CC5)c4c3OC(F)F)ccc21 [Garenoxacin],12.34 ± 0.078,0.86,-0.44,0.6,-0.05,0.28,0.7,-0.07,0.74,0.1,0.75,,-0.22,-0.08,0.15,0.46,
CCCCCOc1ccc(-c2ccc(-c3ccc(C(=O)N[C@H]4C[C@@H](O)[C@@H](O)NC(=O)[C@@H]5[C@@H](O)[C@@H](C)CN5C(=O)[C@H]([C@@H](C)O)NC(=O)[C@H]([C@H](O)[C@@H](O)c5ccc(O)cc5)NC(=O)[C@@H]5C[C@@H](O)CN5C(=O)[C@H]([C@@H](C)O)NC4=O)cc3)cc2)cc1,12.6 ± 0.25,-11.7,4.48,,5.21,0.97,17.2,1.54,21.5,42,9.08,-14.8,25,76,1.2,31.2,
CN1CCN(c2cc3c(cc2F)c(=O)c(C(=O)O)cn3-c2ccc(F)cc2)CC1 [Difloxacin hydrochloride],,0.06,-0.28,,-0.13,-0.76,-0.87,-0.52,-0.55,-0.2,-0.26,0.85,-2.54,0.23,-0.31,-1.38,
Cc1ccsc1/C=C/C1=NCCCN1C [Morantel tartrate],12.28 ± 0.098,0.85,-1.36,,0.13,-0.19,0.3,0.1,-0.25,-0.2,-0.24,0.27,-1.74,,-0.48,-0.87,
Oc1ccc(C2CNCCc3c2cc(O)c(O)c3Cl)cc1 (stereo not drawn) [Fenoldopam mesylate],12.9 ± 0.26,1.31,-1.59,-1.92,-1.75,1.58,,,-0.29,0.63,-1.22,0.87,0.06,1.24,2.31,0.16,
